# Rows were chosen to be rich in hits. Some 1.6% of all compounds tested hit in one or more screens of this group.
# PPC-1+TRAIL kill – compounds killing PPC-1 cancer cells with TRAIL present, primary screen, TRAIL potentiator project, ATPLite luminescence, uHTS; PPC-1 cells + TRAIL, ATPLite viability luminescence; 0.41% of 220,000 active; cell killing (% activity), % at 4 µM or 5 µM;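 active means cell killing above 50% in the first pass at 4 µM, then a duplicate retest at 5 µM averaging 50% or more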
# Platelet DG rel – inhibitors of platelet dense granule secretion, primary screen, cell-based, MLPCN, human platelets; human platelet-rich plasma, SFLLRN dense granule ATP release, luminescence; inhibition, %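 (compounds screened at 7.5 µM in platelet-rich plasma)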; 0.22% of 300,000 active; AID 1663, 2009;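 active means mean replicate score, as percent of positive control, at or above 50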
# C8 TRAIL sens – viability loss with TRAIL in NB7+C8 cells, primary screen, TRAIL sensitizer project, cell-based, ATPlite luminescence | inhibition (viability loss, TRAIL sensitization), % at 10 µM | 1% of 360,000 active | AID 624354, 2012;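 active means compounds causing at least 50% loss of cell viability in the single-dose screen, relative to plate controls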
# STAT1 blocker – STAT1 signaling inhibitors, primary screen, cell-based, HTS, luciferase reporter | NIH 3T3 STAT1-luciferase reporter, IFN-gamma, luminescence | inhibition, % at 5.5 µM | 0.35% of 200,000 active;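 active means inhibition above a set limit, the mean inhibition across all tested compounds plus 3 SD, cut at about 34% in these data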
# STAT3 blocker – IL-6 driven STAT3 reporter inhibitors, primary screen, U3A cells, luciferase, luminescence, MLSCN library; IL-6 STAT3-luciferase reporter; host cell line lacks STAT1; 0.89% of 190,000 active; AID 862, 2007; inhibition, % at 5.5 µM;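 active means inhibition above the mean inhibition across all screened compounds plus 3 SD, cut at about 44% in these data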
# A number is an active result; i = inactive; nt = not tested or not shown.
SMILES,PPC-1+TRAIL kill,Platelet DG rel,C8 TRAIL sens,STAT1 blocker,STAT3 blocker
COc1cccc(-c2nn(-c3ccccc3)cc2C(=O)O)c1,i,62,i,i,i
O=C(CSc1nnc(-c2ccc(O)cc2)o1)Nc1cccc(O)c1,nt,i,48,nt,nt
O=S(=O)(Nc1ccc(-c2ccc3nncn3n2)cc1)c1ccccc1Cl,nt,61,i,nt,nt
CN(C)CCNCCCNc1c2ccccc2nc2cccc([N+](=O)[O-])c12,nt,nt,61,nt,nt
O=C(Nc1ccc2nc(-c3ccccn3)[nH]c2c1)C1CCCCC1,i,i,53,i,i
Cc1ccc(NC(=O)c2cc(-c3cc(Cl)ccc3C)n[nH]2)cc1NS(C)(=O)=O,nt,nt,i,nt,nt
COc1ccc(-c2cc3ccc(F)cc3cn2)cc1,nt,nt,57,nt,nt
Cc1ccnc(NC(=O)CCC2CCCCC2)c1,i,i,63,i,i
O=C(Nc1nnc(SCC(=O)N2CCCCC2)s1)c1ccccc1F,nt,i,i,nt,nt
COc1cc(OC)c(C(=O)Nc2cccnc2)cc1OC,nt,i,i,nt,nt
CCCC[C@@H]1CNC(=O)C(=O)N1CCc1cccc(F)c1,nt,nt,i,nt,nt
COc1ccc(CNC(=O)CCS(=O)(=O)c2ccc3nc(C)sc3c2)cc1,nt,nt,i,nt,nt
O=C([C@H]1O[C@@H](n2ccc(=O)[nH]c2=O)[C@H](O)[C@@H]1O)N1CCSC1,nt,nt,i,nt,nt
O=C(c1ccc(Cl)c(S(=O)(=O)NCc2cccnc2)c1)N1CCCC1,nt,nt,i,nt,nt
COc1ccc(NC(=O)CN2c3cccc4cccc(c34)S2(=O)=O)cc1OC,nt,nt,i,nt,nt
CCOC(=O)N1CCN(C(=O)c2ccc3c(=O)n(Cc4ccccc4)c(=S)[nH]c3c2)CC1,i,i,i,i,i
O=C(NCCC1=CCCCC1)c1coc(=O)c(Br)c1,i,i,53,i,i
CCCn1c(C)cc(C(=O)CN2C(=O)c3ccccc3S2(=O)=O)c1C,nt,nt,58,nt,nt
CCN(c1ccccc1)S(=O)(=O)c1ccc(OC)c(NC(=O)c2cc(F)c(F)c(F)c2F)c1,nt,nt,55.5,nt,nt
COc1ccc([C@H]2C[C@H](O)[C@@H](n3cc(COC(=O)c4ccccc4)nn3)CN2CC2CCCCC2)cc1,nt,nt,i,nt,nt
CCOc1ccc2nc(NC(=O)Nc3cccs3)sc2c1,i,i,i,i,i
Cc1nn(C)cc1CNC(=O)C1CCC(=O)N(CC2CCCCC2)C1 (centres undefined),nt,55.8,i,nt,nt
Cn1cc(Cl)c(C(=O)N/N=C/c2ccc3c4c(cccc24)CC3)n1,nt,i,67,nt,nt
CN=c1scc(-c2ccc(F)cc2)n1/N=C/c1ccc(O)c(O)c1,i,nt,74,47,i
Cc1ccc(OCCSCc2nnc(NC(=O)Nc3cccc(Cl)c3)s2)cc1,i,i,52,i,i
SMILES,PPC-1+TRAIL kill,Platelet DG rel,C8 TRAIL sens,STAT1 blocker,STAT3 blocker
CCN1CCN(Cc2nc3c(c(=O)[nH]c(=O)n3C)n2Cc2ccccc2Cl)CC1,nt,65,i,i,i
Cc1ccc(C(C#N)=Cc2ccc3c(c2)OCO3)cc1,nt,nt,56,nt,nt
CCOC(=O)c1nn(-c2ccc(F)cc2)cc1O,i,i,i,i,i
O=C(NC(=S)Nc1nc2ccc(F)cc2s1)c1ccco1,i,i,86,i,i
CC(C)c1ccc(NC(=O)Nc2nc(C(C)N)cs2)cc1 (centres undefined),nt,nt,i,nt,nt
Cc1cc(C(=O)Cn2nc(C(=O)O)c3ccccc3c2=O)c(C)n1-c1cccc(C(F)(F)F)c1,i,i,i,nt,nt
O=C(O)c1cccc(NC(=S)N/N=C/c2ccccn2)c1,i,i,i,79,91
Nc1nc(N)c(-c2cccc(C(F)(F)F)c2)c(Cc2cccc(C(F)(F)F)c2)n1,nt,nt,78,nt,nt
CC(C)C[C@@H](CN1CCC[C@@H]1CN1C(=S)NC[C@@H]1Cc1ccc(O)cc1)N1C[C@H](Cc2ccc(O)cc2)N(CC2CCCCC2)C1=S,nt,nt,i,nt,nt
C[C@H](NC(=O)c1ncn2c1C(=O)N(C)CC2)C(=O)OC(C)(C)C,nt,nt,i,nt,nt
O=C1Nc2cc(C(=O)NCCN3CCCCCC3)ccc2S/C1=C/c1ccccc1F,nt,nt,52,nt,nt
Cc1cc2c(cc1C)-n1nnnc1C(N(Cc1ccccc1)Cc1ccccc1)C(=O)N2 (centres undefined),nt,nt,i,nt,nt
CCC(=O)Nc1ccc(C(=O)Cn2ncc(Cl)c(Cl)c2=O)cc1,i,i,94,nt,nt

# Screens (PubChem)
